Data on 33 compounds can be found in PubChem BioAssay (NCATS).

Each structure is given as a SMILES string. Inconclusive results are not listed. Unmarked numbers belong to inactive results. Calls of active or inactive are those of the source. The call rests on the fitted dose curve; in most records, active means well fitted cell-killing curve with a large enough effect; inconclusive means small, poorly fitted or top-dose-only effect, or effect the other way; inactive means flat fitted curve, though single readings scatter.
On the % scale 0 is the no-effect control and ±100 the full control effect; potency means the concentration at half of the fitted maximal effect.

For one test, the system named is Tov-21-G. Briefly: Primary qHTS to identify gynecologic anti-cancer compounds using libraries of approved drugs and bioactive compounds (AID 1345084). Further: nearly all actives have a fitted effect of over 55% in size. The conditions noted are these: Gynecologic cancer cell panel viability, ATPlite luminescence, 48 h; series mostly up to 57.5 µM; activity change, negative = cytotoxicity: at the top concentration. The method, boiled down: (§1)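 Cell viability after 48 h drug treatment, ATPlite luminescence readout; five doses.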
For orientation: qHTS replaces the single test concentration by a dilution series.
Turning to `C[C@]12CC[C@H](O)C[C@@]1(O)CC[C@@H]1[C@@H]2CC[C@]2(C)[C@@H](c3ccc(=O)oc3)CC[C@]12O`, the “activity change, negative = cytotoxicity” value is 4.71%.
Same read-out and setting: with `CN1C(=O)N(c2ccc(C#N)c(C(F)(F)F)c2)C(=O)[C@@]1(CO)c1ccccc1` the figure was 2.9%.
For the compound `CC(=O)O[C@H]1C[C@]2(O)[C@@H]3CC[C@@H]4C[C@@H](O)CC[C@]4(C)[C@H]3CC[C@]2(C)[C@H]1c1ccc(=O)oc1`, the Potency was 0.0891 µM (active).
Take `CCCCCn1cc(C(=O)Oc2cccc3cccnc23)c2ccccc21`: the “activity change, negative = cytotoxicity” value was 2.42%.
Consider `CN=C(NS(=O)(=O)c1ccc(Cl)cc1)N1C[C@H](c2ccccc2)C(c2ccc(Cl)cc2)=N1`, for which the “activity change, negative = cytotoxicity” value is 10.4%.
For `COC1CC(O[C@H]2CC[C@@]3(C)C(CCC4C3CC[C@]3(C)C(C5=CC(=O)OC5)CCC43O)C2)OC(C)C1OC1OC(COC2OC(CO)C(O)C(O)C2O)C(O)C(O)C1O` (some centres undefined), the Potency was 2.24 µM (active).
Still for that read-out and setting: as for `C=C(C)[C@@]12O[C@@H]1[C@@]1(C)C(=CC2=O)CC[C@@H](OC(C)=O)[C@@H]1C`, the figure is 10 µM (active).
For the compound `CN(Cc1cccc(-c2ccncc2)c1)C(=O)Oc1ccc(-c2ccc(C(N)=O)cc2)cc1`, the “activity change, negative = cytotoxicity” value was 15.9%.
Same read-out and setting: as for `CN(C(=O)C(c1ccccc1)c1ccccc1)[C@H](CN1CC[C@H](O)C1)c1ccccc1`, the figure is -7.89%; as for `COC(=O)C12C(=O)C(C)(O)C(=O)C1(C)C(C)=CC1C34CCC(OC3=O)C(C)(C)C4CCC12C` (centres undefined), -3.53% [at 25.3 µM].
On the same count and under the same terms, as for `CCOc1ccc(Oc2ccc(OCc3cc(F)ccc3F)cc2)c(N)c1`, the figure is 0.922%; as for `Cc1ccc2c(c1)[C@H]1CN(C)CC[C@H]1N2C(=O)CSc1nnnn1-c1ccc(Cl)cc1`, 10.2%; as for `C=C1C2(C)CC3C(C)(O)C4=CC(=O)OC(C)(C)C4=CCC3(C)C13C(=O)OC(C)C3(O)C2=O` (centres undefined), 4.05% [at 25.3 µM].
For the compound `CCCN(CCC)[C@@H]1CCc2ccc3[nH]c(C#N)cc3c2C1`, the “activity change, negative = cytotoxicity” value is -10%.
For the compound `CC1=CC(=O)[C@@H](O)[C@@]2(C)C1C[C@H]1OC(=O)[C@H](O)[C@@]3(O)[C@@H](C)[C@@H](O)[C@H](O)C2[C@@]13C` (some centres undefined), the Potency is 11.2 µM (active).
`c1ccc([C@@H]2C[C@H]2NC2CCNCC2)cc1`: the “activity change, negative = cytotoxicity” value is -13.6%.
The same measure, in the same setting: as for `CC(=O)OC[C@]12[C@H](OC(C)=O)C(=O)[C@@H]3[C@@H](O)[C@@]14O[C@@]3(C)COC(=O)c1cccnc1[C@@H](C)[C@H](C)C(=O)O[C@@H]([C@H](OC(C)=O)[C@@H]2OC(C)=O)[C@]4(C)O`, the figure is 0.665% [at 25.3 µM].
Same read-out and setting: as for `Cc1c(N[C@@H](c2nnc(-c3ccc(C#N)cc3)o2)[C@H](C)O)ccc(C#N)c1Cl`, the figure is 4.43%.
The same measure, in the same setting: with `COc1ccc2c(c1)c(CCN(C)C)cn2S(=O)(=O)c1ccccc1` the figure was 10.5%.

A further test relates to Tov112D. The description is as above. As to conditions: Gynecologic cancer cell panel viability, ATPlite luminescence, 48 h; series mostly up to 57.5 µM; activity change, negative = cytotoxicity: at the top concentration. In outline: as §1
Background: In ATP-based viability assays light output follows the ATP content of the culture.
Regarding `CN(C)[C@@H]1C(=O)C(C(N)=O)=C(O)[C@@]2(O)C(=O)C3=C(O)c4c(O)ccc(Cl)c4[C@@](C)(O)C3C[C@@H]12` (some centres undefined), the “activity change, negative = cytotoxicity” value was 11.8%.
The same measure, in the same setting: as for `CC(C)[C@H](NC(=O)c1nn(Cc2ccc(F)cc2)c2ccccc12)C(N)=O`, the figure is 2.29%; as for `CN1CCCCC1Cn1cc(C(=O)c2cc([N+](=O)[O-])ccc2I)c2ccccc21` (centres undefined), 0.831%.
On the same count and under the same terms, as for `C=C1C(=O)CC2OC2(C)CC2OC(=O)C(=C)C2C(O)C1OC(=O)/C(C)=C\C` (centres undefined), the figure is -5.61% [at 38.5 µM]; as for `CC12CCC3C(C1)c1c(cc(O)c(C(=O)c4ccccc4)c1OC3(C)C)O2` (centres undefined), -10.1% [at 38.5 µM].
Still for that read-out and setting: as for `CN1C(=O)[C@@H](Cc2c[nH]c3ccccc23)N=C(c2ccccc2F)c2ccccc21`, the figure is -1.25%; as for `C#C[C@]1(O)CC[C@H]2[C@@H]3CC[C@H]4Cc5nc6nc7ccccc7n6cc5C[C@]4(C)[C@H]3CC[C@@]21C`, -14.8%; as for `CC(C)[C@H]1OC(=O)[C@H](Cc2ccccc2)N(C)C(=O)[C@@H](C(C)C)OC(=O)[C@H](Cc2ccccc2)N(C)C(=O)[C@@H](C(C)C)OC(=O)[C@H](Cc2ccccc2)N(C)C1=O`, -20.5% [at 25.3 µM].
Consider `CCC1C2CC3C4N(C)c5ccccc5C45CC(C2C5O)N3C1O` (centres undefined), for which the “activity change, negative = cytotoxicity” value is 9.36% [at 38.5 µM].
The same measure, in the same setting: as for `CCCCCCC1C(=O)O[C@H](C)[C@H](NC(=O)c2cccc(NC=O)c2O)C(=O)O[C@@H](C)[C@@H]1OC(=O)CC(C)C` (some centres undefined), the figure is -27.9%.
With `C[C@@H]1O[C@@H](OC2CCC3(C=O)C(CCC4C3CCC3(C)C(C5=CC(=O)OC5)C(O)CC43O)C2)[C@H](O)[C@H](O)[C@H]1O[C@@H]1O[C@H](CO)[C@@H](O)[C@H](O)[C@H]1O` (some centres undefined), the Potency is 3.16 µM (active).
The same measure, in the same setting: as for `C=C(C)C(=O)O[C@H]1[C@@H]2[C@H](C)C(=O)O[C@@H]2C[C@@H](C)[C@@H]2C=CC(=O)[C@]21C`, the figure is 8.91 µM (active).
For the compound `CCN1C[C@]2(COC)CC[C@H](O)[C@@]34C5C[C@@H]6[C@@H](OC)C[C@@](OC(C)=O)(C5[C@@H]6OC(C)=O)[C@H]([C@H](OC)C23)[C@@H]14` (some centres undefined), the “activity change, negative = cytotoxicity” value was -6.91% [at 25.3 µM].
Same read-out and setting: as for `C[C@]12CC[C@H](O)C[C@@]1(O)CC[C@@H]1[C@@H]2CC[C@]2(C)[C@@H](c3ccc(=O)oc3)CC[C@]12O`, the figure is 3.5%; as for `CN1C(=O)N(c2ccc(C#N)c(C(F)(F)F)c2)C(=O)[C@@]1(CO)c1ccccc1`, 5.12%; as for `CCCCCn1cc(C(=O)Oc2cccc3cccnc23)c2ccccc21`, 0.469%.
Still for that read-out and setting: as for `CN=C(NS(=O)(=O)c1ccc(Cl)cc1)N1C[C@H](c2ccccc2)C(c2ccc(Cl)cc2)=N1`, the figure is -0.0783%.
Turning to `COC1CC(O[C@H]2CC[C@@]3(C)C(CCC4C3CC[C@]3(C)C(C5=CC(=O)OC5)CCC43O)C2)OC(C)C1OC1OC(COC2OC(CO)C(O)C(O)C2O)C(O)C(O)C1O` (some centres undefined), the Potency was 0.794 µM (active).
Still for that read-out and setting: with `CN1Cc2c(ccc3c2OCO3)[C@@H]2[C@H]1c1cc3c(cc1C[C@@H]2O)OCO3` the figure was 3.55 µM (active).
With `CN(Cc1cccc(-c2ccncc2)c1)C(=O)Oc1ccc(-c2ccc(C(N)=O)cc2)cc1`, the “activity change, negative = cytotoxicity” value was -2.29%.
On the same count and under the same terms, with `CN(C(=O)C(c1ccccc1)c1ccccc1)[C@H](CN1CC[C@H](O)C1)c1ccccc1` the figure was -8.23%; with `COC(=O)C12C(=O)C(C)(O)C(=O)C1(C)C(C)=CC1C34CCC(OC3=O)C(C)(C)C4CCC12C` (centres undefined), -19.1% [at 25.3 µM].
Same read-out and setting: as for `CCOc1ccc(Oc2ccc(OCc3cc(F)ccc3F)cc2)c(N)c1`, the figure is 4.12%.
On the same count and under the same terms, with `Cc1ccc2c(c1)[C@H]1CN(C)CC[C@H]1N2C(=O)CSc1nnnn1-c1ccc(Cl)cc1` the figure was 11.1%.
As for `C=C1C2(C)CC3C(C)(O)C4=CC(=O)OC(C)(C)C4=CCC3(C)C13C(=O)OC(C)C3(O)C2=O` (centres undefined), the “activity change, negative = cytotoxicity” value is -0.0646% [at 25.3 µM].
Still for that read-out and setting: with `CCCN(CCC)[C@@H]1CCc2ccc3[nH]c(C#N)cc3c2C1` the figure was 6.19%; with `c1ccc([C@@H]2C[C@H]2NC2CCNCC2)cc1`, -15.4%.
On the same count and under the same terms, with `CC(=O)OC[C@]12[C@H](OC(C)=O)C(=O)[C@@H]3[C@@H](O)[C@@]14O[C@@]3(C)COC(=O)c1cccnc1[C@@H](C)[C@H](C)C(=O)O[C@@H]([C@H](OC(C)=O)[C@@H]2OC(C)=O)[C@]4(C)O` the figure was 3.99% [at 25.3 µM]; with `Cc1c(N[C@@H](c2nnc(-c3ccc(C#N)cc3)o2)[C@H](C)O)ccc(C#N)c1Cl`, 4.29%.
Same read-out and setting: with `COc1ccc2c(c1)c(CCN(C)C)cn2S(=O)(=O)c1ccccc1` the figure was -3.55%.
